These results are taken from PubChem BioAssay (Tox21).

Experiment [1] deals with Thyrotropin receptor (Homo sapiens) (UniProt P16473). Description: qHTS assay to identify small molecule agonists of the thyroid stimulating hormone receptor (TSHR) signaling pathway (AID 1224843; calls by dose curve; also: nearly all actives have a fitted effect of over 45% in size). An outline of the steps:
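HEK293/TSHR, 800 cells/well; cpd 30 min RT; add cAMP-d2 + anti-cAMP-cryptate, 1 h RT; fluorescence read on plate reader. 15-pt titration, n=3.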
(In general: In qHTS, concentration-response curves come from the screen itself.)

A short description of experiment [2]: qHTS assay to identify small molecule agonists of the hypoxia (HIF-1) signaling pathway - cell viability counter screen (AID 1224844; calls by dose curve; also: nearly all actives have a fitted effect of over 50% in size). An outline of the steps: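 Viability counter screen: HRE-bla ME-180 cells plated 5 hrs before compound addition, treated 17 hrs at 37C and 5% CO2, then CellTiter-Glo added after the FRET reporter read; luminescence after 30 min.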

Experiment [3] can be described thus: qHTS assay to identify small molecule agonists of H2AX (AID 1224845; active = well fitted activation curve with a large enough effect in the signal ratio in the repeat runs, not every such curve was filed as active; the % refers to the signal ratio). Summed up:
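Wild-type CHO-K1 cells, plated overnight, exposed 3hr at 37C to 15 concentrations (0.76% DMSO final). Lysed, then HTRF anti-pH2AX (S139) cryptate and anti-H2AX-d2 antibodies, 24 hr room temperature; 665/620 nm emission read.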

A short description of experiment [4]: qHTS assay to identify small molecule agonists of the hypoxia (HIF-1) signaling pathway (AID 1224846; active = well fitted activation curve with a large enough effect in the signal ratio in the repeat runs, not every such curve was filed as active; the % refers to the signal ratio). Summed up: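 Agonist mode reporter screen. ME-180 cells stably expressing bla under HRE control received test compounds in DMSO for 17 hrs (37C, 5% CO2), and beta-lactamase activity was then detected with the CCF4-AM FRET substrate.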
A short description of experiment [5]: qHTS assay to identify small molecule agonists of H2AX - cell viability counter screen (AID 1224847; calls by dose curve; also: top concentration of the series differs between compounds; nearly all actives have a fitted effect of over 30% in size). Summed up:
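We seed wild-type CHO-K1 cells overnight, treat them for 3 hr at 37C with compounds in 15-concentration series, and quantify remaining viability by CellTiter-Glo luminescence.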

The nature of experiment [6]: qHTS RealTime-Glo MT Cell Viability Assay in HepG2 cells - 24 hour (AID 1224867). Also: nearly all actives have a fitted effect of over 50% in size. Summed up:
(§1)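 Compound treatment began 5 h after plating HepG2 cells (600/well) with NanoLuc luciferase and prosubstrate. Plates stayed at 37 C for 40 h; luminescence was captured at six time points, 0 h through 40 h.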

A short description of experiment [7]: A CellTox Green Cytotoxicity Assay to monitor cytotoxicity in HEK293 cells - 0 hour (AID 1224869). Also: nearly all actives have a fitted effect of over 50% in size. An outline of the steps:
(§2)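 Dead-cell fluorescence measured kinetically: asymmetric cyanine dye, HEK293, 600 cells/well, 5 h settle, 23 nL cpd/DMSO, 37 C, reads 0–40 h every 8 h.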

The nature of experiment [8]: A CellTox Green Cytotoxicity Assay to monitor cytotoxicity in HEK293 cells - 40 hour (AID 1224871). Also: nearly all actives have a fitted effect of over 45% in size. Also: potency is read from the fitted curve at half-maximal effect. An outline of the steps: as §2
A short description of experiment [9]: qHTS RealTime-Glo MT Cell Viability Assay in HepG2 cells - 8 hour (AID 1224873). Also: nearly all actives have a fitted effect of over 55% in size. An outline of the steps:
(§3)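 HepG2 cells (600/well) mixed with RealTime-Glo MT reagent, settled 5 h at 37 C/5% CO2 before compound addition. Nonlytic NanoLuc luminescence from viable-cell prosubstrate reduction read repeatedly during 40 h treatment at 37 C.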

The nature of experiment [10]: qHTS RealTime-Glo MT Cell Viability Assay in HEK293 cells - 40 hour (AID 1224874). Also: nearly all actives have a fitted effect of over 50% in size. Also: potency is read from the fitted curve at half-maximal effect. To be noted: RealTime-Glo luminescence; max response: stronger effect = lower value. An outline of the steps: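 600 HEK293 cells per well, dispensed already mixed with RealTime-Glo MT reagents. Compound dosing came 5 h later. The same wells were read for luminescence at 0, 8, 16, 24, 32 and 40 h of exposure at 37 C.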

Experiment [11] in a line: A CellTox Green Cytotoxicity Assay to monitor cytotoxicity in HEK293 cells - 24 hour (AID 1224875). Also: nearly all actives have a fitted effect of over 45% in size. Summed up:
as §2

Experiment [12] in a line: A CellTox Green Cytotoxicity Assay to monitor cytotoxicity in HepG2 cells - 16 hour (AID 1224876). Also: nearly all actives have a fitted effect of over 45% in size. An outline of the steps:
(§4)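 First, HepG2 cells (600/well) mixed with reagent were plated; second, after 5 h at 37 C they received compounds via pintool; third, fluorescence was measured at 0 h through 40 h at 8 h intervals.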

A short description of experiment [13]: qHTS RealTime-Glo MT Cell Viability Assay in HepG2 cells - 32 hour (AID 1224877). Also: nearly all actives have a fitted effect of over 55% in size. Summed up: as §1
The nature of experiment [14]: A CellTox Green Cytotoxicity Assay to monitor cytotoxicity in HepG2 cells - 24 hour (AID 1224878). Also: nearly all actives have a fitted effect of over 45% in size. Also: potency is read from the fitted curve at half-maximal effect. Summed up:
as §4

Experiment [15] in a line: A CellTox Green Cytotoxicity Assay to monitor cytotoxicity in HepG2 cells - 40 hour (AID 1224879). Also: nearly all actives have a fitted effect of over 40% in size. An outline of the steps: as §4
Experiment [16] can be described thus: qHTS assay to identify small molecule antagonists of the estrogen related receptor (ERR) signaling pathway from Tox21 library (AID 1224848). Also: nearly all actives have a fitted effect of over 50% in size. Summed up: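 Compounds dissolved in DMSO are pin-transferred onto ERR reporter cells (2,000 per well) that have settled for 6 h at 37 C. Plates then incubate 18 h at 37 C before ONE-Glo luciferase reagent and a luminescence read 30 min later.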

Experiment [17] is described as follows: qHTS assay to identify small molecule agonists of the estrogen related receptor (ERR) signaling pathway from Tox21 library (AID 1224849; calls by dose curve; also: nearly all actives have a fitted effect of over 15% in size). To be noted: ERR reporter cell line, ONE-Glo luciferase, 18 h; at 92.4 µM (top of the series) unless noted. An outline of the steps:
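Quantitative HTS in agonist format: NTP ERR cell line, compounds transferred in DMSO after 6 h plating, 18 h incubation at 37 C, ONE-Glo luminescence endpoint.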

Experiment [18] in a line: qHTS RealTime-Glo MT Cell Viability Assay in HEK293 cells - 32 hour (AID 1224868). Also: nearly all actives have a fitted effect of over 50% in size. Also: potency is read from the fitted curve at half-maximal effect. Summed up: (§5)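 Quantitative high-throughput screen of the Tox21 10K library in HEK293: cells and RealTime-Glo reagents plated together, compound added at 5 h, luminescence monitored through 40 h at 37 C.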
Experiment [19] can be described thus: qHTS RealTime-Glo MT Cell Viability Assay in HepG2 cells - 40 hour (AID 1224870). Also: nearly all actives have a fitted effect of over 50% in size. Summed up:
as §3

Experiment [20] in a line: qHTS RealTime-Glo MT Cell Viability Assay in HEK293 cells - 16 hour (AID 1224872). Also: nearly all actives have a fitted effect of over 50% in size. Also: potency is read from the fitted curve at half-maximal effect. An outline of the steps:
as §5

Several values for one entry are separate records, joined by “and”; a condition that tells them apart may be missing. Equal values may be shown once. Results filed as inconclusive are left out. Some compounds were tested as several samples or in several runs, with calls that do not always agree. Activity calls are given as the source filed them. Unless noted, calls follow the shape of the dose curve; as a rule, active = well fitted curve in the direction sought with a large enough effect in the repeat runs; inconclusive = weak or mixed curves; inactive = no such curve, though single readings can be large; an effect the other way counts as inactive or inconclusive.
% is scaled to controls: 0 for no effect and ±100 for the full control effect.

Chain of Thyrotropin receptor (Homo sapiens) (P16473 whole entry, looked up): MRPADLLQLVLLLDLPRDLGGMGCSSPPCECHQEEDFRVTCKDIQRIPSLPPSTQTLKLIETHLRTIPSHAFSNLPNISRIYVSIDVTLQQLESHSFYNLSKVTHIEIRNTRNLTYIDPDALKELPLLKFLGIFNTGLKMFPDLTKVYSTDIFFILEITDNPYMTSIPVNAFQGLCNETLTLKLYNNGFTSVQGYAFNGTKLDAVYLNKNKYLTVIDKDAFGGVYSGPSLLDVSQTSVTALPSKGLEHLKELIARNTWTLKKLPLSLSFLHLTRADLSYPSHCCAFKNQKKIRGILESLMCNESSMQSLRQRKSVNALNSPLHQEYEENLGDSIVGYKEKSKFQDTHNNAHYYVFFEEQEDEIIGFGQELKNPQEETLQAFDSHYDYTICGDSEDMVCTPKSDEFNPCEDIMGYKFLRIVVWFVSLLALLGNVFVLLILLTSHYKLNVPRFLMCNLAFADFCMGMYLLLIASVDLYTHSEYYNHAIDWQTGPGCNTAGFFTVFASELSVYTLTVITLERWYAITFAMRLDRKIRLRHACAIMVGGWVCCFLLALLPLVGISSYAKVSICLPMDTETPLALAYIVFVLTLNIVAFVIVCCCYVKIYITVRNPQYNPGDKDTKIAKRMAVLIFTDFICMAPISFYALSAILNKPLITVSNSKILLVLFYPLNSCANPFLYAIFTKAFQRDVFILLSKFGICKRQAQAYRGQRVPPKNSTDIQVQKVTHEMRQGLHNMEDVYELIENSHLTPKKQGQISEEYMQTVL

On to `CCOC(=O)c1c(N)sc2c1CCN(Cc1ccccc1)C2`, for which the Potency entry in experiment [1], in experiment [2], in experiment [3], in experiment [5], in experiment [6] and in experiment [7] was “inactive” each time. Also, the Potency entry in experiment [8], in [9], in [11], in [12], in experiment [13] and in experiment [14] was “inactive” in each case. Moreover, in experiment [15], the Potency result is “inactive”. The compound was called inactive in [4]. Further, the Potency in experiment [10] was 19 µM (active).
In the case of `CN=C(N)NC(=O)Nc1c(C)cccc1C`, the Potency entry in experiment [1], in [2], in experiment [3], in experiment [16], in experiment [18] and in [7] was “inactive” each time. Further, the Potency entry in experiment [19], in [8], in experiment [20], in experiment [9], in experiment [11] and in [12] was “inactive” throughout. The Potency result in experiment [13], in experiment [14] and in [15] was “inactive” throughout. Besides, in [4], the outcome was inactive. The activity change, positive = activation in [17] is -0.434% [at 42.5 µM] (inactive). Further, in [10], the max response was 5.93% (inactive).
Take `CC(C)N(C)C`: the Potency result in experiment [1], in [2], in experiment [3], in experiment [6], in [18] and in experiment [7] was “inactive” throughout. The Potency result in experiment [8], in experiment [20], in experiment [9], in experiment [11], in [12] and in [13] was “inactive” throughout. The Potency entry in [14] and in experiment [15] was “inactive” each time. The compound was classed as inactive in experiment [4]. In [10], the max response is 0.0453% (inactive).
Regarding `COc1cc(NC(C)CCCN)c2ncccc2c1` (configuration not stated), the Potency result in [1], in [2], in experiment [3], in experiment [5], in [16] and in experiment [6] was “inactive” in each case. Moreover, the Potency result in experiment [18], in experiment [7], in [8], in experiment [20], in experiment [9] and in experiment [11] was “inactive” throughout. Further, the Potency entry in experiment [12], in experiment [13], in experiment [14] and in [15] was “inactive” each time. Also, the max response in experiment [10] is -12.5% (inactive).
`O=C(O)CCCc1c[nH]c2ccccc12`: the Potency result in [1], in [2], in experiment [3], in experiment [16], in experiment [18] and in experiment [7] was “inactive” in each case. Further, the Potency entry in experiment [8], in experiment [20], in experiment [9], in [11], in [12] and in experiment [13] was “inactive” in each case. For the same compound, the call in [4] was inactive. Also, in experiment [17], the activity change, positive = activation was 11.9% (inactive). Also, the max response in experiment [10] is -0.277% (inactive). In addition, the Potency in [14] is 17.4 µM (active).
Regarding `CC(=O)C(=O)CC(C)C`, the Potency entry in experiment [1], in experiment [2], in experiment [3], in experiment [5], in experiment [18] and in experiment [7] was “inactive” throughout. The Potency result in experiment [19], in experiment [8], in experiment [20], in experiment [9], in [11] and in experiment [12] was “inactive” throughout. Besides, the Potency entry in [13], in experiment [14] and in [15] was “inactive” throughout. The call in experiment [4] was inactive. Further, the max response in experiment [10] is 9.63% (inactive).
Take `COc1ccc2nc(S(=O)Cc3ncc(C)c(OC)c3C)[nH]c2c1` (configuration not stated): the Potency entry in experiment [1], in experiment [2], in experiment [3], in experiment [5], in experiment [7] and in experiment [19] was “inactive” throughout. Further, the Potency entry in experiment [9], in experiment [11], in [12], in [13], in experiment [14] and in [15] was “inactive” throughout. The call in experiment [4] was inactive. Besides, the Potency was 21.6 µM (active) and inactive in [18]; “inactive and 1.7 nM (active)” in experiment [8]; 21.6 µM (active) and inactive in [20]; 19.3 µM (active) in [10]. Also, the max response in [10] is -10.3% (inactive).
For the compound `CCC(CO)(CO)[N+](=O)[O-]`, the Potency entry in [1], in experiment [2], in [3], in [16], in [6] and in [18] was “inactive” in each case. For the same compound, the Potency entry in [7], in experiment [19], in [20], in experiment [9], in experiment [11] and in [13] was “inactive” throughout. In addition, the compound was classed as inactive in experiment [4]. In experiment [17], the activity change, positive = activation is 1.64% (inactive). The max response in experiment [10] was 1.66% (inactive).
